# This is a sample that favours compounds with a hit; in the whole collection about 7.9% have one here.
# KB-V1 MDR tox = kills drug-selected multidrug resistant KB-V1 cells | Potency, µM (series often up to 46.1 µM), hits mostly cytotoxic | AID 1347076 | KB-V1 MDR cells viability, CellTiter-Glo, 72 h | actives 3.4% (n = 400,000); note: % is set by controls: 0 for no effect and ±100 for the full control effect; nearly all actives have a fitted effect of over 60% in size
#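 Cells of the MDR subline KB-V1 are plated, dosed with compound at multiple concentrations, and incubated 72 h at 37 degrees C; CellTiter-Glo is then added and luminescence read after 10 min.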
# SW480 rereplic = inducers of DNA re-replication in SW480 colon cancer cells. AID 624297. actives 1.8% (n = 340,000). Potency, µM (titrated, usually from 46.1 µM), without a hit: top-dose re-replication activation, usual class: activators. SW480 DNA re-replication, Hoechst DNA content imaging, 48 h; note: % of control where 0% means no effect; nearly all actives have a fitted effect of over 55% in size
#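 Hoechst fluorescence of nuclei (405 nm excitation, 500-530 nm emission) measured by plate-scanning imager after 48 hr compound exposure at 37 C; re-replication scored as increased number of nuclei with elevated intensity.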
# HT1080 IDH1KD tx = toxicity to HT-1080 IDH1 knockdown cells (counter line). HT-1080 IDH1 knockdown viability, ATP luminescence, 48 h. Potency, µM (highest dose often 46.1 µM), inactives show top-dose activity, negative = toxicity, most hits filed as cytotoxic. actives 2% (n = 360,000);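 note: 0% = DMSO wells and -100% = cell-free medium wells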
#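 HT-1080-IDH1KD cells (IDH1 knocked down), 750/well in RPMI with 5% FBS, treated with compound 48 h at 37 degrees C. Viability by CellTiter-Glo luminescence, normalised to DMSO and no-cell wells; concentration-response curves classed.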
# HT1080NT lethal = kills 2HG-producing HT-1080-NT fibrosarcoma cells; HT-1080-NT fibrosarcoma viability, CellTiter-Glo ATP luminescence, 48 h; Potency, µM (titrated, usually from 46.1 µM), for the others: at the highest dose activity, negative = less viability, actives largely listed as cytotoxic; actives 1.6% (n = 360,000);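 note: NT is the 2HG producing partner of a matched IDH1 knockdown line; 0% = DMSO-treated cells and -100% = media-only wells without cells; nearly all actives have a fitted effect of over 55% in size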
#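 Read-out is CellTiter-Glo luminescence after 10 minutes at room temperature, following 48 hours' compound treatment of HT-1080-NT cells (750 cells/well, RPMI, 5% FBS, 37 degrees C).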
# KB-3-1 cytotox = KB-3-1 parental cell cytotoxicity | actives 1.4% (n = 400,000) | KB-3-1 viability, CellTiter-Glo ATP luminescence, 72 h | Potency, µM (highest dose often 46.1 µM), usual class: cytotoxic; note: % is set by controls: 0 for no effect and ±100 for the full control effect; nearly all actives have a fitted effect of over 60% in size
#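 Cytotoxicity in the drug-sensitive parental line KB-3-1 was scored as loss of CellTiter-Glo luminescence following 72 h incubation with compound. Values come from curve fitting of normalized concentration-response data.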
# MCF10A rereplic = DNA re-replication induction in MCF 10a cells; MCF 10A DNA re-replication, Hoechst nuclear intensity, 48 h; Potency, µM (series often up to 46.1 µM), without a hit: at the highest dose activity, positive = re-replication, actives largely listed as activators; actives 2.9% (n = 350,000); AID 624296; note: % of control where 0% means no effect; nearly all actives have a fitted effect of over 50% in size
# Numbers without * were called inactive; i = inactive; ? = inconclusive; / = no result shown; [ ] = remark or other dose. Calls come from the whole dose curve; as a rule, active = well fitted curve in the direction sought with a large enough effect; inconclusive = small, poorly fitted or top-dose-only effect, or another doubt; inactive = no such curve, though single readings can be large; an effect the other way counts as inactive or inconclusive. Potency is the fitted concentration of half-maximal effect.
SMILES,KB-V1 MDR tox,SW480 rereplic,HT1080 IDH1KD tx,HT1080NT lethal,KB-3-1 cytotox,MCF10A rereplic
N=c1c(C(=O)NC2CCCC2)cc2c(=O)n3ccccc3nc2n1C1CCCC1,?,16µM*,2%,-3%,?,17%
CCOC(=O)CNS(=O)(=O)c1cc(-c2n[nH]c(=O)c3ccccc23)ccc1C,i,2%,-2%,1%,i,0%
Cc1ccc(OCC2Cn3c(nc4c3c(=O)n(C)c(=O)n4C)O2)cc1 (stereo not given),i,-4%,-9%,-2%,i,-1%
CCOc1ccc(-n2c(SC(C)C)nc3c(c2=O)SCC3)cc1,2.9µM*,14%,-21%,-16%,i,19%
CCc1ccccc1N(C)S(=O)(=O)c1ccc(-c2cc(C)no2)s1,?,17%,?,12%,?,2.3µM*
CCNC(=O)NC(=O)COC(=O)CCc1nc(=O)c2ccccc2n1C,i,-4%,2%,0%,i,-3%
C=CCOC(=O)C1=C(C)NC(SCC)=C(C#N)C1c1ccc(Cl)cc1 (stereo not given),23µM*,?,8.2µM*,9.2µM*,?,23µM*
N=C1S/C(=C\c2ccccc2F)C(=O)N1c1ccc(F)cc1,i,-6%,3%,2%,i,-6%
COc1ccc(CNC(=O)COC(=O)/C=C/c2ccc(Cl)cc2)cc1,i,-4%,10%,2%,i,-4%
O=c1cc(/C=C/c2cccs2)[nH]c2ccccc12,?,?,7.1µM*,-23%[9.24 µM],?,?
Cn1nccc1C(=O)N/N=C/c1c(O)ccc2ccccc12,?,?,?,?,7.3µM*,16µM*
Cc1cc(NC(=O)CSc2nc3cc(Cl)ccc3o2)no1,i,9%,-15%,-2%,?,9%
CCN(CC)c1ccc(C(=C2C=CC(=[N+](CC)CC)C=C2)c2ccc(N(CC)CC)cc2)cc1,?,21µM*,5.2µM*,7.3µM*,?,?
O=C(OCC(=O)N1CCc2ccccc21)c1cccc(S(=O)(=O)N2CCCc3ccccc32)c1,i,-3%,-6%,-6%,i,0%
COc1ccc(/C=N/NC(=O)c2ccn[nH]2)cc1COc1ccc(Cl)cc1Cl,i,?,3%[9.24 µM],?,i,12µM*
CCCCC(=O)Nc1ccc(NC(=O)CCCC)nc1,i,-1%,21%,20%,i,-10%
COCCOC(=O)c1[nH]c2c(c1C)C(=O)CC(c1ccccc1)C2 (stereo not given),0.73µM*,7.3µM*,1.3µM*,1.6µM*,0.92µM*,5.8µM*
Cc1cc(NC(=O)COC(=O)c2ccccc2S(=O)(=O)N(C)c2ccccc2)no1,?,9%,?,-24%,i,16%
COCCOC(=O)c1[nH]c2c(c1C)C(=O)CC(c1ccc(F)cc1)C2 (stereo not given),?,?,23µM*,?,7.3µM*,?
COc1ccc(-n2nc3cc(C)c(NC(=O)c4ccc(C)cc4C)cc3n2)cc1Cl,?,/,/,/,i,/
COc1cc(C2C(c3ccccc3)C(c3cc(OC)cc(=O)o3)C2c2ccccc2)oc(=O)c1 (stereo not given),6.5µM*,6%,-9%,-2%,i,?
CCn1c(=O)cc(SCC(=O)NCc2ccc(C)o2)c2ccccc21,?,-2%,?,-29%,i,21µM*
O=C(O)c1ccc(N/N=C/c2ccc(-c3cc(Cl)ccc3Cl)o2)cc1,?,12µM*,16µM*,?,i,2.1µM*
CCCC(=O)Nc1nn(CCC)c2nc3ccccc3cc12,?,4%,0%,1%,i,2%
OC[C@H]1O[C@@H](c2nc(-c3nc(-c4ccc(F)cc4)no3)cs2)[C@H](O)[C@@H]1O,i,/,-11%,-11%,i,/
SMILES,KB-V1 MDR tox,SW480 rereplic,HT1080 IDH1KD tx,HT1080NT lethal,KB-3-1 cytotox,MCF10A rereplic
CCOC(=O)C1C(=O)OC(C)(C)C1C(C)C(=O)c1ccc(C)cc1C (stereo not given),i,-1%,-11%,-2%,i,-4%
CCCCCCCCC(=O)N/N=C/c1ccccn1,i,-8%,0%,?,i,4%
CCOC(=O)C1NC(=O)CC1c1ccccc1 (stereo not given),i,-2%,-4%,-1%,i,-5%
Brc1ccc(C2C3=C(Nc4ncnn42)c2ccccc2OC3c2ccncc2)cc1 (stereo not given),21µM*,?,?,?,?,?
CC1(C)C[C@H](O)[C@]2(CO)CC[C@]3(C)C(=CCC4[C@@]5(C)CC[C@H](O)C(C)(C)C5CC[C@]43C)[C@@H]2C1 (stereo not given in full),i,-15%,1%,5%,i,?
Oc1cc(-c2ccc(N3CCCCC3)nc2)cc2cccnc12,?,0.82µM*,/,/,5.2µM*,?
C#CCSC1=C(C#N)C(c2cccs2)C(C(=O)OCC)=C(C)N1 (stereo not given),10µM*,4%,-11%,9%,i,14%
Cc1oncc1C(=S)Nc1ccccc1,i,6.5µM*,-3%,?,i,8.2µM*
CCc1ccc(-c2cc(C)no2)cc1S(=O)(=O)NCCN1CCC(C)CC1,i,1%,-23%,-28%,?,10%
CC(=O)c1cccc(NC(=O)c2nc(-c3ccccc3)n(-c3cccc(Cl)c3)n2)c1,i,/,/,/,i,/
COc1ccc(C(=O)N/N=C/c2ccc(OC(=O)c3ccccc3)cc2)cc1,i,-8%,6%,-3%,i,-7%
O=C(NC1CCN(Cc2ccccc2)CC1)c1ccc(S(=O)(=O)NCc2ccco2)cc1,?,18%,-19%,-9%,?,?
Cc1cccc(N2CCN(C(=O)c3ccc4c(c3)N(Cc3ccccc3F)C(=O)c3ccccc3S4=O)CC2C)c1 (stereo not given),i,/,/,/,?,/
COc1ccc(CC(=O)N2CCN(c3ccc(F)cc3)CC2)cc1,i,-7%,29%,22%,i,2%
COc1cc(C)c(Cl)cc1S(=O)(=O)n1cnc(C)c1,i,-3%,0%,8%,i,-3%
Cc1ccc(SCC(=O)OCC(=O)N(CC(C)C)c2c(N)n(Cc3ccccc3)c(=O)[nH]c2=O)c(C)c1,i,?,23µM*,?,i,?
CCc1cc(C(=O)N2CCc3c([nH]c4ccccc34)C2c2ccc(OC)cc2F)no1 (stereo not given),?,?,-30%,?,5.8µM*,?
